Measured values reported in the supplement of paper PMC11628255, “Interference of metal ions on the bioluminescent signal of firefly, Renilla, and NanoLuc luciferases in high-throughput screening assays” (Frontiers in Chemistry, 2024).
± gives the standard deviation of the averaged measurements.

Test system: firefly luciferase (FLuc)
Test: residual bioluminescent signal relative to negative (DMSO) control; higher = less interference (more residual luciferase signal)
Procedure: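 Purified luciferase (FLuc 10 nM + 10 uM D-luciferin; NLuc 10 pM + 10 uM furimazine; RLuc 50 pM + 2 uM coelenterazine) in 384-well plates; metal salt pre-incubated with enzyme 10 min at RT, substrate added and luminescence read after 10 min. Signal normalised to plate DMSO negative control (% N_VALUE = x/mean neg *100); triplicate wells at 0.01, 1 and 5 mM salt.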

[1] = metal salt concentration 0.01 mM, HEPES conditions (100 mM HEPES, 5 mM MgSO4, 10 uM ATP, pH 7.5)
[2] = metal salt concentration 0.01 mM, screening conditions (0.5 mM Tris, 50 mM glycine, 0.5 mM EDTA, 5 mM MgSO4, 10 uM ATP, pH 7.6)
[3] = metal salt concentration 1 mM, HEPES conditions (100 mM HEPES, 5 mM MgSO4, 10 uM ATP, pH 7.5)
[4] = metal salt concentration 1 mM, screening conditions (0.5 mM Tris, 50 mM glycine, 0.5 mM EDTA, 5 mM MgSO4, 10 uM ATP, pH 7.6)
[5] = metal salt concentration 5 mM, HEPES conditions (100 mM HEPES, 5 mM MgSO4, 10 uM ATP, pH 7.5)
[6] = metal salt concentration 5 mM, screening conditions (0.5 mM Tris, 50 mM glycine, 0.5 mM EDTA, 5 mM MgSO4, 10 uM ATP, pH 7.6)

Structure (SMILES): [Cl][Fe]([Cl])[Cl] [iron(III) chloride]
- residual bioluminescent signal [1]: 15.5 ± 8.2%
- residual bioluminescent signal [2]: 1.32 ± 0.63%
- residual bioluminescent signal [3]: 1.09 ± 0.62%
- residual bioluminescent signal [4]: 0.712 ± 0.4%
- residual bioluminescent signal [5]: 1.9 ± 1.9%
- residual bioluminescent signal [6]: 0.29 ± 0.046%

Structure (SMILES): [Cl][Pt-2]([Cl])([Cl])[Cl].[K+].[K+] [potassium tetrachloroplatinate(II)]
- residual bioluminescent signal [1]: 85 ± 8%
- residual bioluminescent signal [2]: 87.9 ± 6.2%
- residual bioluminescent signal [3]: 3.8 ± 0.62%
- residual bioluminescent signal [4]: 0.659 ± 0.66%
- residual bioluminescent signal [5]: 1.09 ± 0.23%
- residual bioluminescent signal [6]: 0.343 ± 0.12%

Structure (SMILES): O=C([O-])[O-].[Cs+].[Cs+] [caesium carbonate]
- residual bioluminescent signal [1]: 85.2 ± 14%
- residual bioluminescent signal [2]: 93.8 ± 6.3%
- residual bioluminescent signal [3]: 91.6 ± 14%
- residual bioluminescent signal [4]: 103 ± 2.9%
- residual bioluminescent signal [5]: 79.4 ± 4.7%
- residual bioluminescent signal [6]: 56.2 ± 6.8%

Structure (SMILES): O.O.O.O.O.O.O.O.O.O.O=S(=O)([O-])[O-].[Na+].[Na+] [sodium sulfate]
- residual bioluminescent signal [1]: 81.9 ± 8.1%
- residual bioluminescent signal [2]: 73.4 ± 5.7%
- residual bioluminescent signal [3]: 51 ± 7.2%
- residual bioluminescent signal [4]: 70.4 ± 8.2%
- residual bioluminescent signal [5]: 20 ± 6.1%
- residual bioluminescent signal [6]: 51.1 ± 3.8%

Structure (SMILES): O=S(=O)([O-])[O-].[Mn+2] [manganese(II) sulfate]
- residual bioluminescent signal [1]: 85 ± 11%
- residual bioluminescent signal [2]: 82.6 ± 4.7%
- residual bioluminescent signal [3]: 80.6 ± 12%
- residual bioluminescent signal [4]: 77.1 ± 3.5%
- residual bioluminescent signal [5]: 79.4 ± 13%
- residual bioluminescent signal [6]: 57.4 ± 8.1%

Structure (SMILES): O.O.O.O.O.O.O.O=S(=O)([O-])[O-].[Mg+2] [magnesium sulfate]
- residual bioluminescent signal [1]: 78.3 ± 4.9%
- residual bioluminescent signal [2]: 71.5 ± 6.5%
- residual bioluminescent signal [3]: 77.4 ± 17%
- residual bioluminescent signal [4]: 68 ± 5.2%
- residual bioluminescent signal [5]: 55.5 ± 13%
- residual bioluminescent signal [6]: 47.7 ± 6.9%

Structure (SMILES): O=C([O-])[O-].[K+].[K+] [potassium carbonate]
- residual bioluminescent signal [1]: 84.3 ± 17%
- residual bioluminescent signal [2]: 81.3 ± 3%
- residual bioluminescent signal [3]: 83.9 ± 16%
- residual bioluminescent signal [4]: 85.8 ± 6.4%
- residual bioluminescent signal [5]: 67.9 ± 15%
- residual bioluminescent signal [6]: 49.2 ± 8.7%
